Data as given in PubChem BioAssay (NCATS).
Values joined by “and” are separate entries in the source; they are usually repeats but may differ in a detail not shown here. Equal entries are not always repeated. Records with an inconclusive call do not appear. Active and inactive are the calls of the source. Unless noted, the call rests on the fitted dose curve; in most records, active means well fitted curve in the direction sought with a large enough effect; inconclusive means small, poorly fitted or top-dose-only effect, or another doubt; inactive means no such curve, though single readings can be large; an effect the other way counts as inactive or inconclusive.

Legend:
[1] = target: Cellular tumor antigen p53 (Homo sapiens) (UniProt P04637); test: Primary qHTS for small molecule compounds that upregulate eGFP-tagged delta133p53alpha (in N-terminal) cells. (AID 2060322); conditions: NCI-H358 eGFP-delta133p53alpha fluorescence, 24 h; activation: stronger effect = higher value;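 further: cells pre-induced with doxycycline then dosed without doxycycline; 0% = DMSO vehicle and 100% = reference activator; nearly all actives have a fitted effect of over 75% in size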
Outline: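 NCI-H358 cells pre-induced 24 h with 10 ng/ml doxycycline for eGFP-delta133p53alpha, plated dox-free and exposed 24 h at 37C to titrated compounds. Fixed, Hoechst-stained; gated GFP peak intensity by laser scanning cytometry, normalized to DMSO (0%) and 57.5 uM 5-azacytidine (100%).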

[2] = target: Cellular tumor antigen p53 (Homo sapiens) (UniProt P04637); test: Primary qHTS for small molecule compounds that upregulate eGFP-tagged delta133p53alpha (in C-terminal) cells. (AID 2060324); conditions: NCI-H358 delta133p53alpha-eGFP (C-terminal tag), GFP fluorescence imaging, 24 h; series mostly up to 57.5 µM;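 further: 0% = DMSO wells and 100% = 57.5 µM 5-azacytidine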
Outline: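 Readout: filtered GFP peak intensity of gated cells (laser scanning cytometer), normalized plate-wise to intraplate controls, DMSO wells = 0% activity. Cells: NCI-H358 D133p53a-eGFP, dox 100 ng/ml 24 h beforehand, then compound 24 h, 37 °C.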

[3] = target: Aldehyde dehydrogenase, mitochondrial (Homo sapiens) (UniProt P05091); test: qHTS for Inhibitors of the Aldehyde Dehydrogenase Family (ALDH2) Validation screens (AID 2061302; active means well fitted inhibition curve with a large enough effect; title and protocol of this record describe different tests;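 further: plate controls were DMSO vehicle for no effect and maximal DPI positive control response for full effect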); conditions: ALDH inhibition qHTS; series mostly up to 42.6 µM
[4] = target: Retinaldehyde dehydrogenase 3 (Homo sapiens) (UniProt P47895); test: qHTS for Inhibitors of the Aldehyde Dehydrogenase Family (ALDH1A3) Validation screen (AID 2061312); conditions: ALDH1A3 enzyme inhibition qHTS validation, fluorescence; series mostly up to 84.7 µM; further: on the % scale 0 is the no-effect control and ±100 the full control effect; nearly all actives have a fitted effect of over 45% in size

Chain of Cellular tumor antigen p53 (Homo sapiens) (P04637 whole entry, looked up): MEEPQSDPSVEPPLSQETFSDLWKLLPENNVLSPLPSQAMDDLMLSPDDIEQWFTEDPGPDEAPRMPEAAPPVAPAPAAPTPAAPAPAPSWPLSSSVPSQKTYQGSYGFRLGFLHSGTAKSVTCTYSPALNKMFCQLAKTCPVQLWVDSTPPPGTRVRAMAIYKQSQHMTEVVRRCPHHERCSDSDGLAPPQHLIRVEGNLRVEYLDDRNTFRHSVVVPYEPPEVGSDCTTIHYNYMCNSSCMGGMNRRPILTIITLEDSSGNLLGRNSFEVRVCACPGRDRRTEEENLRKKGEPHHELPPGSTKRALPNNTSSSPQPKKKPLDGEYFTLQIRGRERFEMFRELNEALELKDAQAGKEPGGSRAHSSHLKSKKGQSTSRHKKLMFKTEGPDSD

C#C[C@]1(O)CC[C@H]2[C@@H]3CCC4=Cc5oncc5CC4(C)[C@H]3CCC21C (some centres not stated)
inactive: activation [1] -35.6% | Potency [2] | Potency [3] | Potency [4]

N=S(=O)(O)Cc1noc2ccccc12
inactive: activation [1] -35.5% | Potency [2] | Potency [3] | Potency [4]

N[C@@H](Cc1ccc(F)cc1)C(=O)O
inactive: activation [1] -38.4% | Potency [2] | Potency [3] | Potency [4]

CC#CCOC(=O)c1c(C)nc2sc3c(c2c1N)CCC(O)C3 (configuration not stated)
inactive: activation [1] -13.8% | Potency [2] | Potency [3] | Potency [4]

CO[C@H]1O[C@@H]2O[C@]3(C)CC[C@@H]4[C@@H](C)CC[C@H]([C@H]1C)[C@]24OO3
inactive: activation [1] -13% | Potency [2] | Potency [3] | Potency [4]

COc1cc(CNC(=O)CCCCCCC(C)C)ccc1O
inactive: activation [1] 0.736% | Potency [2] | Potency [3] | Potency [4]

OC[C@H]1O[C@H](n2cnc3c(N[C@H]4CCC[C@@H]4O)ncnc32)[C@H](O)[C@@H]1O
inactive: activation [1] -36% | Potency [2] | Potency [3] | Potency [4]

C[N+](C)(C)CC=O
inactive: activation [1] -21.7% | Potency [2] | Potency [3] | Potency [4]

OC[C@H]1NC[C@@H](O)[C@@H]1O
inactive: activation [1] 4.88% | Potency [2] | Potency [3] | Potency [4]

O=C(O)CN(CCN(CC(=O)O)CC(=O)O)CCN(CC(=O)O)CC(=O)O
inactive: activation [1] -33.2% | Potency [2] | Potency [3] | Potency [4]

c1ccc2c(c1)CC(N1CCN(c3cccc4c3OCCO4)CC1)C2
inactive: activation [1] 1.22% | Potency [2] | Potency [3] | Potency [4]

CCC1C(=O)OCC1Cc1cncn1C (configuration not stated)
inactive: activation [1] -0.565% and -54.1% and -41.4% | Potency [2] | Potency [3] | Potency [4]

COCc1nc2c([nH]1)c(=O)n(C)c(=O)n2CC(C)C
inactive: activation [1] 12.4% | Potency [2] | Potency [3] | Potency [4]

CCn1c(=O)[nH]c2cc(Cl)c(Cl)cc21
inactive: activation [1] -55.4% | Potency [2] | Potency [3] | Potency [4]

CSC(N)=NCCC[C@H](N)C(=O)O
inactive: activation [1] 3.33% | Potency [2] | Potency [3] | Potency [4]

CN[C@H](CC(=O)O)C(=O)O
inactive: activation [1] -12.8% | Potency [2] | Potency [3] | Potency [4]

C(=C\c1ccccc1)/CN1CCN(C(c2ccccc2)c2ccccc2)CC1
inactive: activation [1] -1.67% and -21% | Potency [2] | Potency [3] | Potency [4]

OC[C@H]1O[C@@H](n2cnc3cncnc32)[C@H](O)[C@@H]1O
inactive: activation [1] -14.1% | Potency [2] | Potency [3] | Potency [4]

CC(C)NCC(O)COc1ccc(COCCOC(C)C)cc1 (configuration not stated)
inactive: activation [1] -8.37% and -9.29% and -8.52% | Potency [2] | Potency [3] | Potency [4]

Nc1ncnc2c1ncn2C1CCCO1 (configuration not stated)
inactive: activation [1] 9.27% | Potency [2] | Potency [3] | Potency [4]

CCc1cccc2c3c([nH]c12)C(CC)(CC(=O)O)OCC3 (configuration not stated)
inactive: activation [1] -0.565% and -1.6% | Potency [2] | Potency [3] | Potency [4]

Nc1nc(Cl)nc2c1ncn2[C@@H]1O[C@H](COP(=O)(O)OP(=O)(O)OP(=O)(O)O)[C@@H](O)[C@H]1O
inactive: activation [1] -39.8% | Potency [2] | Potency [3] | Potency [4]

CO/N=C(\C(=O)N[C@@H]1C(=O)N2C(C(=O)O)=C(COC(C)=O)CS[C@H]12)c1csc(N)n1
inactive: activation [1] 2.44% | Potency [2] | Potency [3] | Potency [4]

N[C@@H](CCCC(=O)O)C(=O)O
inactive: activation [1] -8.81% | Potency [2] | Potency [3] | Potency [4]

CC1OC1P(=O)(O)O (configuration not stated)
inactive: activation [1] 13.6% | Potency [2] | Potency [3] | Potency [4]

O=c1[nH]c(=O)n([C@H]2C[C@H](O)[C@@H](CO)O2)cc1Br
inactive: activation [1] -16.4% and -22.3% | Potency [2] | Potency [3] | Potency [4]

CC[N+](CC)(CC)CC(=O)Nc1c(C)cccc1C
inactive: activation [1] -4.9% | Potency [2] | Potency [3] | Potency [4]

CCN(CC)CCNC(=O)c1cc(S(C)(=O)=O)ccc1OC
inactive: activation [1] -10% and -17.5% | Potency [2] | Potency [3] | Potency [4]

CN1CCN2c3ccccc3Cc3ccccc3C2C1 (configuration not stated)
inactive: activation [1] -35.4% | Potency [2] | Potency [3] | Potency [4]

CNCCC(Oc1ccccc1C)c1ccccc1 (configuration not stated)
inactive: activation [1] -12.7% | Potency [2] | Potency [3] | Potency [4]

CN1C2CCCC1CC(NC(=O)c1nn(C)c3ccccc13)C2 (configuration not stated)
inactive: activation [1] -4.74% | Potency [2] | Potency [3] | Potency [4]

OCCN1CCN(CCCN2c3ccccc3Sc3ccc(Cl)cc32)CC1
inactive: activation [1] -6.69% and -35.6% | Potency [2] | Potency [3] | Potency [4]

O=c1onc2n1-c1cc(Br)ccc1OC2
inactive: activation [1] -18.5% | Potency [2] | Potency [3] | Potency [4]
